Source: PubChem (National Center for Advancing Translational Sciences (NCATS))
Most compounds without a hit are left out; they make up all but 7.5% or so of the library.
Giardia FBPA inh-1 = Giardia lamblia aldolase inhibition; A8B2U2; purified Giardia FBPA; Potency, µM (titrated, usually from 59.6 µM), without a hit: top-dose activity, negative = inhibition, most hits filed as inhibitors; 290,000 tested, 0.71% active; AID 2451; further: potency means the concentration at half of the fitted maximal effect; nearly all actives have a fitted effect of over 55% in size
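40 nM FBPA preincubated 10 min at RT with compound (up to 57.5 uM final), then substrate plus GAPDH/TPI/NAD/arsenate coupling and diaphorase/resazurin added. Fluorescence read after 20 min at RT, 525/598 nm.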
VACV mCherry inh = vaccinia inhibition (mCherry reporter). 310,000 tested, 0.63% active. Vaccinia virus mCherry reporter infection, fluorescence. Potency, µM (highest dose often 36.5 µM), inactives show at the top dose activity change, negative = inhibition, usual class: inhibitors. AID 720579; calls by dose curve; tested in A549 cells; further: potency means the concentration at half of the fitted maximal effect; nearly all actives have a fitted effect of over 35% in size
HCV inhibitor = HCV inhibition; AID 651820; Potency, µM (doses to about 41.8 µM), inactives show at the top dose activity change, negative = inhibition, actives largely listed as inhibitors; 340,000 tested, 3.4% active; Huh7.5.1 HCVcc-Cre infection, luciferase reporter, 44 h; further: potency means the concentration at half of the fitted maximal effect
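Infectious HCV cell culture screen: compound-treated cells (1,000/well, pre-plated 4 h) are infected with HCVcc-Cre at roughly 0.5 moi and grown 44 h. Infection is quantified by luciferase signal after 15 min substrate incubation at room temperature.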
Vaccinia Venus = inhibitors of vaccinia virus (Venus reporter) | Vaccinia virus Venus reporter expression, fluorescence | Potency, µM (doses to about 36.5 µM), for the others: at the highest dose activity change, negative = inhibition, usual class: inhibitors | 330,000 tested, 0.46% active | AID 720580; calls by dose curve; tested in A549 cells; further: potency means the concentration at half of the fitted maximal effect; nearly all actives have a fitted effect of over 30% in size
FMDV inh = antivirals against foot and mouth disease virus; FMDV antiviral cell-based qHTS; Potency, µM (doses to about 57.9 µM), inactives show top-dose activity change, negative = inhibition, actives largely listed as inhibitors; 410,000 tested, 1.2% active; calls by dose curve; tested in HEK293T cells; further: read-out not given here; potency means the concentration at half of the fitted maximal effect; nearly all actives have a fitted effect of over 45% in size
HCMV inh = inhibitors of human cytomegalovirus; HFF cells, HCMV-luciferase reporter, 72 h; stronger effect = lower value; activity change, negative = inhibition, % at 57.5 µM; 410,000 tested, 4.5% active; AID 1259415; in the data active means activity change below about -60%; inconclusive means no clear call, values can overlap the other calls; inactive means above about -39%
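Inhibition of viral replication was scored as loss of reporter luminescence in HFFs infected with HCMV-luciferase (MOI 1 PFU/cell) for 72 h; compounds tested at 2 doses, normalized to buffer and Salinomycin controls.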
Giardia growth = Giardia lamblia growth inhibition. shares compounds with Giardia FBPA inh-1. Giardia lamblia trophozoite growth inhibition. Potency, µM (series often up to 57.5 µM), without a hit: at the top dose activity change, negative = inhibition, hits mostly inhibitors. 1,500 tested, 5% active;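 further: potency means the concentration at half of the fitted maximal effect; trophozoites exposed to compound for 48 h at 37 °C; nearly all actives have a fitted effect of over 70% in size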
Mammalian tox = toxic to mammalian cells in Giardia aldolase counter-screen. shares compounds with Giardia FBPA inh-1. mammalian cell viability counter-screen, qHTS. Potency, µM (series often up to 57.5 µM), for inactives: at the top dose viability change, negative = toxicity, actives largely listed as inhibitors. 1,500 tested, 4% active. AID 2786;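 further: Chinese hamster ovary cells used as mammalian cytotoxicity surrogate; viability measured as cellular ATP by luminescence; potency means the concentration at half of the fitted maximal effect; compound exposure lasted 48 h before reading; nearly all actives have a fitted effect of over 60% in size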
Giardia FBPA inh-2 = confirmation of Giardia fructose-bisphosphate aldolase inhibitors. shares compounds with Giardia FBPA inh-1. purified Giardia aldolase enzyme activity, qHTS. Potency, µM (doses to about 57.5 µM), inactives show at the top dose activity change, negative = inhibition, hits mostly inhibitors. 1,500 tested, 5% active; further: potency means the concentration at half of the fitted maximal effect; nearly all actives have a fitted effect of over 45% in size
Rabbit aldolase = blocks rabbit muscle aldolase in Giardia aldolase selectivity test; Rabbit muscle FBPA enzyme inhibition, selectivity counter-screen; AID 2794; shares compounds with Giardia FBPA inh-1; 1,500 tested, 4% active; Potency, µM (top dose mostly 57.5 µM), for the others: at the highest dose activity, negative = inhibition, hits mostly inhibitors; further: potency means the concentration at half of the fitted maximal effect; nearly all actives have a fitted effect of over 60% in size
Target sequence (P00883 whole entry, looked up): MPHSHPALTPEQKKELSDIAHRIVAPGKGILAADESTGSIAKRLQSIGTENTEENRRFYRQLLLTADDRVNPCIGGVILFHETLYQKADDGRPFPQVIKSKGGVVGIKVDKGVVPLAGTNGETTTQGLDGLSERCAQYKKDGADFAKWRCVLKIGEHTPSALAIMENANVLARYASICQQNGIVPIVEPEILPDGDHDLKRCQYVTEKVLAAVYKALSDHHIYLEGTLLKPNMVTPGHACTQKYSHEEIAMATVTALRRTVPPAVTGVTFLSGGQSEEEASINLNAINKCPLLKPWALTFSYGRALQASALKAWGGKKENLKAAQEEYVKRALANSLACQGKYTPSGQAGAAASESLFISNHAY
GAPDH coupling = GAPDH inhibition flagged for Giardia aldolase hits; Potency, µM (series often up to 57.5 µM), for the others: top-dose activity change, negative = inhibition, hits mostly inhibitors; 1,500 tested, 6% active; GAPDH coupling enzyme counterscreen, biochemical, qHTS; shares compounds with Giardia FBPA inh-1; further: potency means the concentration at half of the fitted maximal effect; nearly all actives have a fitted effect of over 55% in size
* = called active by the depositor; i = inactive; ? = inconclusive; nt = no result given; [ ] = another dose, or the depositor's remark. Unless noted, the call rests on the fitted dose curve; in most records, active means well fitted curve in the direction sought with a large enough effect; inconclusive means small, poorly fitted or top-dose-only effect, or another doubt; inactive means no such curve, though single readings can be large; an effect the other way counts as inactive or inconclusive. On the % scale 0 is the no-effect control and ±100 the full control effect.

SMILES	Giardia FBPA inh-1	VACV mCherry inh	HCV inhibitor	Vaccinia Venus	FMDV inh	HCMV inh	Giardia growth	Mammalian tox	Giardia FBPA inh-2	Rabbit aldolase	GAPDH coupling
CCc1ccc(CNC(=O)c2ccc3c(Cl)c4c(nc3c2)CCCC4)cc1	nt	-14.1%	nt	-5.2%	13.0%	-26.1	nt	nt	nt	nt	nt
COc1cc(C(=O)NC(C)C2CC3CCC2C3)cc(OC)c1OC (centres undefined)	2.0%	?	-11.6%	?	-12.4%	108.6	nt	nt	nt	nt	nt
O=C(N/N=C/c1ccccn1)c1cc(-c2ccccc2Cl)n[nH]1	15.8µM*	nt	0.1%	nt	22.9%	-37.0	-19.0%	-8.5%	-7.9%	-13.6%	-18.4%
Cc1ccc(N2CCN(C(=S)c3ccc(-c4cccc([N+](=O)[O-])c4)o3)CC2)cc1	15.8µM*	-8.0%	-17.2%	-6.4%	-1.2%	-10.4	-16.6%[10.4 µM]	-13.5%	-1.4%	-4.9%	5.7%
CN(CCCCCCN(C)Cc1ccccc1O)Cc1ccccc1O	28.2µM*	nt	?	nt	-3.9%	-24.9	?	-9.0%	2.0%	2.6%	6.3%
NS(=O)(=O)c1ccc(NC(=S)N2CCC(O)CC2)cc1	15.8µM*	1.6%	2.2%	-3.5%	-0.4%	-6.1	?	16.9%	4.0%	12.5%	3.9%
Cc1nc(N2CCCCC2)c2c(C)c(C(=O)Nc3ccccc3C(F)(F)F)sc2n1	-13.0%	-5.9%	?	-12.7%	-25.4%	?	nt	nt	nt	nt	nt
O=C(CSc1ncnc2ccccc12)c1cccs1	-5.3%	-27.2%	3.1%	?	-39.4%	1.3	nt	nt	nt	nt	nt
O=C(c1ccccc1Br)N1CCc2c([nH]c3ccccc23)C1	-3.9%	nt	3.4%	nt	-7.1%	-22.5	nt	nt	nt	nt	nt
Cc1ccc(NC(=S)c2ccncc2)cc1	28.2µM*	nt	?	nt	-14.2%	-9.3	23.3%	0.8%	6.0%	-1.9%	7.5%
Cc1cnc(C(=O)N2CCN(S(=O)(=O)c3ccc(F)c(F)c3F)CC2)cn1	nt	nt	12.7%	nt	-13.9%	15.4	nt	nt	nt	nt	nt
CC1CCCCN1CCCNC(=O)Cn1ncc2c3ccccc3n(C)c2c1=O (centres undefined)	nt	-17.8%	nt	-7.7%	-12.1%	30.7	nt	nt	nt	nt	nt
CO/N=C/C(C#N)c1ncc(C(F)(F)F)cc1Cl (centres undefined)	19.9µM*	i	-8.7%	-21.3%	-21.8%	-28.7	?	7.4%	1.3%	0.6%	-4.4%
O=C(N/N=C/c1ccccn1)c1cc(-c2ccccc2)nc2ccccc12	14.1µM*	nt	10.6%	nt	-40.9%	9.5	24.3%	?	10.4%	6.6%	-2.0%
CC(C)C(=O)OC/C(O)=C(\C#N)c1nc2ccccc2[nH]1	19.9µM*	i	1.5%	-0.9%	5.9%	-65.0*	2.8%[10.4 µM]	-8.0%	-8.5%	-2.9%	-15.0%
CC1(C(=O)Nc2cnc3ccccc3c2)CCN1Cc1ccccc1OC(F)F (centres undefined)	nt	-14.1%	nt	-7.0%	?	?	nt	nt	nt	nt	nt
